OPRM1-OPRD1 inv = mu-delta opioid heterodimer inverse agonism | P35372+P41143 | cell-based MOR-DOR heterodimer luminescence | inhibition, % at 9.3 µM | 340,000 tested, 0.21% active | AID 504357; in the data active = inhibition above about 22%, passing the limit was not always enough
Target sequence (P35372 whole entry, looked up): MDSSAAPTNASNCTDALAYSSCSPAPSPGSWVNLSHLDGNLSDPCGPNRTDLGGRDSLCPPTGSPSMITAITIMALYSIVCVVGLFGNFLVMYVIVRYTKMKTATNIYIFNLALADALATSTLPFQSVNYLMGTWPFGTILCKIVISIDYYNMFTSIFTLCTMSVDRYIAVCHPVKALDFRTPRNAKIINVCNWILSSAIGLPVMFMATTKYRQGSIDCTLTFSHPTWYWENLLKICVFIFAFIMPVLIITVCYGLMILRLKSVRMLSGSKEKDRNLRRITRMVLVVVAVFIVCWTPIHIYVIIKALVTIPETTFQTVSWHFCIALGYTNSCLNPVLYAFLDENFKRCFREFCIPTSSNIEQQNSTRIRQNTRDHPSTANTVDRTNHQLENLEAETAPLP
Target sequence (P41143 whole entry, looked up): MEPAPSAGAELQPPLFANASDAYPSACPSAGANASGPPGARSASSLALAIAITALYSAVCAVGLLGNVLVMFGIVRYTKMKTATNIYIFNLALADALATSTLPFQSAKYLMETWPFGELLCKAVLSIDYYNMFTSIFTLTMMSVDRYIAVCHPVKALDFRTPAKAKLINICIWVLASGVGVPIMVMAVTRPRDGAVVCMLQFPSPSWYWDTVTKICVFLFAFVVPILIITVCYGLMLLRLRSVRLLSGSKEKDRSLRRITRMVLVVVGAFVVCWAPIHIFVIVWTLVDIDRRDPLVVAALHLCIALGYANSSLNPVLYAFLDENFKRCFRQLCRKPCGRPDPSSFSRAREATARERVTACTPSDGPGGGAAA
HTR5A inv ag = inverse agonist of human HTR5A in OPRM1-OPRD1 counter-screen; P47898; HTR5A cell line, luminescence, inverse agonism; inhibition, % at 9.3 µM; 340,000 tested, 0.083% active; in the data active = inhibition mostly above about 23%, no sharp cut-off; inactive = mostly below about 18%
OPRM1-OPRD1 ag = agonists of human mu-delta opioid receptor heterodimerization. cells, OPRM1-OPRD1 heterodimerization, luminescence. 340,000 tested, 0.3% active. activation, % at 9.3 µM; in the data active = activation above about 18%
HTR5A ag ctr = counter-screen for OPRM1-OPRD1 agonists: human HTR5A agonism. P47898. HTR5A agonist assay, luminescence, cell-based. activation, % at 9.3 µM. 340,000 tested, 0.61% active; in the data active = activation mostly above about 9.5%, no sharp cut-off; inactive = mostly below about 7.6%
Large screens that a line does not name were inactive. Only some compounds are listed: those with a hit (about 1.1% of all), similar ones and a draw of the others.

Cc1ccc(CN2C(=O)C(Cc3ccccc3)Nc3ncnc(N4CCN(c5ccccc5)CC4)c32)cc1 (stereo not given)	OPRM1-OPRD1 inv 51, HTR5A inv ag 55
CC(C)(C)c1nn(-c2ccccc2)c2[nH]c(=O)c(CNCc3ccc4c(c3)OCO4)cc12	HTR5A ag ctr 12
O=C(NCc1cccc(F)c1F)C1CCC(=O)N(C2CC2)C1 (stereo not given)	HTR5A ag ctr 10
O=C(C1COc2ccccc2O1)N1CCN(c2nc3c(F)cc(F)cc3s2)CC1 (stereo not given)	none
Cc1ccc2[nH]cc(CCNS(=O)(=O)c3ccc(F)cc3)c2c1	none
COc1ccc(OC)c(Nc2nc(N)c([N+](=O)[O-])c(N3CCOCC3)n2)c1	none
O=C(O)CC(Cc1ccc(Br)cc1)C(=O)Nc1ccccc1 (stereo not given)	none
O=C(NCCN1CCCCC1)c1cc(OCC(F)(F)F)ccc1OCC(F)(F)F	HTR5A ag ctr 10
COC(=O)c1cc(C)nc2c1C(=O)C(=O)C=C2N1CCOCC1	OPRM1-OPRD1 ag 26
COc1ccc(NS(=O)(=O)c2cc(NS(=O)(=O)c3cc(C(=O)O)ccc3OC)ccc2C)cc1	none
COc1ccc(S(=O)(=O)/N=C2/C=CC(=O)C(C)=C2C)cc1	none
CCN(c1ccccc1)S(=O)(=O)c1ccc(C(=O)N(CCCN(C)C)c2nc3cc4c(cc3s2)OCO4)cc1	OPRM1-OPRD1 ag 32
CC(/C=C/c1ccco1)=N\NC(=O)CNc1ccc2ccccc2c1	HTR5A ag ctr 12
COc1ccc(/C=C/C(=O)OCC(=O)NCCNC(=O)COC(=O)/C=C/c2ccc(OC)cc2)cc1	HTR5A ag ctr 12
O=C(NCc1ccc2c(c1)OCO2)c1c(-c2ccccc2)sc2ccccc12	none
O=C(NCc1ccccc1)NC(=O)c1ccccc1F	none
CN(C)CC[n+]1ccc(C(=O)c2ccccc2)cc1	none
CCC(=O)OCCNc1cc(SCCC(=O)OC)c2nonc2c1[N+](=O)[O-]	none
Cc1cc(NC(=O)COc2ccc3ccccc3c2Br)no1	HTR5A ag ctr 12
C/C(CC(=O)Nc1ccc(N(C)C)cc1)=N\NC(=O)c1ccccn1	none
Cc1ccc2c(c1)c1c3n2CCN(C(=O)CN2CCN(C)CC2)C3CCC1 (stereo not given)	HTR5A ag ctr 9.1
O=C(NCc1ccco1)c1cc2ccccc2o1	none
Cc1nc2ccccc2c2oc(C(=O)Nc3ccc(C(C)C)cc3)cc12	HTR5A ag ctr 14
Cc1ccc(/C=N/NC(=O)CSc2nnc(-c3ccc(Cl)cc3)n2-c2ccccc2)o1	HTR5A ag ctr 14
CCOC(=O)[C@@H]1[C@H]2COc3cc(OC)ccc3[C@@H]2N2C(=O)N(c3cccc(Cl)c3)C(=O)[C@@]12C	none
N#Cc1ccc(OCC(=O)Nc2ccc(N3CCCC3)cc2)cc1	none
COc1ccc(-c2nn(-c3ccccc3)cc2C#N)cc1	HTR5A ag ctr 14
Cc1c(C)c2ccc(OCC(=O)Nc3ccc(N4CCC(C)CC4)cc3)cc2oc1=O	none
CC(=O)Nc1ccc(N=c2cc([N+](=O)[O-])cc(Cl)n2O)cc1	none
COc1ccc(NC(=O)CC2C(=O)N(c3ccc(Cl)cc3)C(=S)N2NC(=O)c2cccc(F)c2)cc1 (stereo not given)	none
COc1c(F)c(F)c(C(=O)Nc2ccc(N3CCN(Cc4ccccc4)CC3)cc2)c(F)c1F	HTR5A ag ctr 9.8
CCN(CC)CCNC(=O)c1ccc(NC(=O)c2cc(S(=O)(=O)N3CCCCC3)ccc2C)cc1	HTR5A ag ctr 12
CCN(CC(=O)Nc1c(F)cccc1F)C(=O)CNC(=O)c1ccc(Br)o1	none
COc1ccc(/C(C)=N/NS(=O)(=O)c2cc(C)ccc2C)c(OC)c1	HTR5A ag ctr 13
COc1ccc(CCNC(=O)c2c[nH]c3ccc(F)cc3c2=O)cc1OC	none
Cc1ccccc1OCCc1c(C)[nH]c(=S)[nH]c1=O	HTR5A ag ctr 12
CC1CC(C)CN(CCCNC(=O)CN2C(=O)CSc3ccc(S(=O)(=O)N4CCOCC4)cc32)C1 (stereo not given)	HTR5A ag ctr 12
CCn1c(C)nc2cc(C(=O)NN=C(C)c3ccc(C#N)cc3)ccc21	HTR5A ag ctr 13
CCOC(=O)/C=C1/SCC(=O)N1CC(=O)NC12CC3CC(CC(C3)C1)C2	HTR5A ag ctr 10
CCOC(=O)CSc1nnc(Cn2c(=O)sc3ccccc32)n1C	HTR5A ag ctr 11
COc1ccccc1NS(=O)(=O)c1cccc(C(=O)NCC(c2ccccc2OC)N2CCCC2)c1 (stereo not given)	none
CC(=O)Nc1ccc(C(=O)NCC(c2ccco2)N(C)C)cc1 (stereo not given)	none
O=C(O)CC(Cc1ccc(Cl)cc1)C(=O)Nc1ccccc1 (stereo not given)	HTR5A ag ctr 10

Screens (PubChem BioAssay)
